# About 83,000 compounds went through this panel and 20% of them were active in at least one assay; those are over-represented in the sample as a whole.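 Percent growth is the endpoint: 0 to 100 indicates growth inhibition (40 means 60% inhibition), 0 means no net growth, and negative values indicate cell death.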 Values without a mark were called inactive. The source made the active and inactive calls. The calls were made as follows: active = growth percent below 10; inactive = the rest.
# Key:
# Experiment in all cases: NCI-60 one-dose screen, 48 h (100 = growth as untreated, 0 = no growth, -100 = all killed)
# Conditions in all cases: 10 µM unless noted
# SK-MEL-2 melanoma = tested on: SK-MEL-2 melanoma
# EKVX NSCLC = tested on: EKVX NSCLC
# SN12C renal = tested on: SN12C renal
# TK-10 renal = tested on: TK-10 renal
# ACHN renal = tested on: ACHN renal
# CAKI-1 renal = tested on: CAKI-1 renal
# A498 renal = tested on: A498 renal
# CCRF-CEM leukemia = tested on: CCRF-CEM leukemia
# UO-31 renal = tested on: UO-31 renal
# MOLT-4 leukemia = tested on: MOLT-4 leukemia
SMILES,growth (SK-MEL-2 melanoma),growth (EKVX NSCLC),growth (SN12C renal),growth (TK-10 renal),growth (ACHN renal),growth (CAKI-1 renal),growth (A498 renal),growth (CCRF-CEM leukemia),growth (UO-31 renal),growth (MOLT-4 leukemia)
C=C1c2c(C)nn(-c3ccc(N)cc3)c2N(C)C23CC1C1(C)c4c(C)nn(-c5ccc(N)cc5)c4N(C)C(C)(CC12)C3 (stereo not drawn),79.2%,52.3%,89.5%,76.2%,58.9%,76.6%,89.4%,47.8%,,
CCCCOC(=O)c1ccc(NC(=O)C(C)N2CCOCC2)cc1 (stereo not drawn),90.6%,109%,104%,,,,99.5%,72.4%,88.3%,94.9%
COc1ccc(/C(C)=C(\c2ccc(Cl)cc2)c2ccc(OCCCN(C)C)cc2)cc1F,97.2%,85.4%,76%,78.6%,76.7%,57.3%,80.1%,48.2%,,43.1%
CCOC(=O)c1cnn2c(-c3ccc(Cl)cc3)nc(NCc3ccccc3)nc12,91%,68.7%,31.2%,,,,31.5%,,59.9%,64.9%
Cn1cc(-c2ccc3ncc(-c4ccc(CC(=O)Nc5cc(C(C)(C)C)nn5C)cc4)cc3c2)cn1,-9.17% [30 µM] (active),27.1% [30 µM],16.6% [30 µM],40.6% [30 µM],8.71% [30 µM] (active),5.68% [30 µM] (active),11.4% [30 µM],-15.4% [30 µM] (active),,-22.1% [30 µM] (active)
C=CCOc1cccc(/C=C2\SC(=Nc3ccc(O)cc3)NC2=O)c1,40.6%,28.8%,14.9%,,24.3%,24.4%,,,20.7%,13.4%
O=C1Nc2ccccc2/C1=N/N=C/c1c[nH]c2ccccc12,55.5%,21.8%,73.8%,,48.3%,17.8%,,83.3%,26.4%,71.8%
CC(=O)Nc1cccc(C2=CC(c3ccc(C)cc3)n3ncnc3N2)c1 (stereo not drawn),103%,102%,101%,110%,96.7%,106%,93.9%,110%,,87.9%
CCCc1nc2ccccn2c1Nc1ccc(C(=O)NO)cc1,92.1%,100%,86.5%,94.7%,91.8%,88.8%,87.3%,74.2%,,
CN(C)CCCCNc1ccc(NCCCCN(C)C)c2c1C(=O)c1c(O)ccc(O)c1C2=O,98.2%,-76.2% (active),64.2%,-93.6% (active),-89.2% (active),-91.7% (active),92.4%,-28.5% (active),,-34.6% (active)
CCN(CC)CC(O)CNc1c2ccc(Cl)cc2nc2ccc(OC)cc12 (stereo not drawn),-63.4% (active),7.93% (active),4.08% (active),-21.8% (active),12.1%,-63.6% (active),43.6%,0.913% (active),,4.43% (active)
COc1ccc(C2=NC(=O)NC2c2ccc(OC)cc2)cc1 (stereo not drawn),59.9%,75.9%,71%,87.6%,,50.6%,,68.3%,,65.8%
Cc1cc(N(CCCNc2ccnc3cc(Cl)ccc23)Cc2ccccn2)nc(N2CCCC2)n1,99.8%,76.3%,,136%,93.5%,76.5%,95.1%,53.9%,53.8%,
COc1cc2c(cc1OC)-c1ccc3cc4c(cc3c1N(CCCN(C)C)C2)OCO4,45.4%,60%,27.4%,,,,8.3% (active),20.5%,38.7%,8.66% (active)
CC1(C)C(=O)/C(=C\c2cccnc2)C[C@]2(C)[C@H]3CC=C4[C@@H]5C[C@@](C)(C(=O)O)CC[C@]5(C)CC[C@@]4(C)[C@]3(C)CC[C@@H]12,96.8%,95.8%,94.2%,101%,95.8%,86.9%,100%,81.8%,,87.2%
COc1ccc(-c2nnc(-c3ccc4c(c3)nc(-c3ccccc3)n4C3CCCCC3)o2)cc1,57.9%,73%,65.4%,,60.5%,,85.2%,35.4%,40.7%,31.5%

SMILES,growth (SK-MEL-2 melanoma),growth (EKVX NSCLC),growth (SN12C renal),growth (TK-10 renal),growth (ACHN renal),growth (CAKI-1 renal),growth (A498 renal),growth (CCRF-CEM leukemia),growth (UO-31 renal),growth (MOLT-4 leukemia)
Cn1ncc2c(Nc3ccc(Br)cc3)nc(Nc3ccc(Br)cc3)nc21,47.6%,41%,47.1%,73.1%,40.1%,37.7%,,27.8%,,26.7%
COc1cc2ccccc2cc1C(=O)NC(=S)Nc1ccc(-c2nc3ccccc3[nH]2)cc1,105%,89.9%,83.4%,83.4%,99.2%,90.7%,,79.2%,,91.1%
N#Cc1c(Oc2ccc([N+](=O)[O-])cc2)nc2sc3cc(Cl)ccc3n2c1=N,84.5%,84%,91%,49.9%,100%,111%,100%,96.5%,,77.3%
Cc1cc(-c2noc(C(F)(F)F)n2)ccc1N1CCN(c2cc(C(=O)N(C)C)no2)CC1,73%,49.5%,83%,,63.9%,67.7%,,65.3%,,71.5%
CCOC(=O)c1c(C)[nH]c(C(=O)CCC(=O)OC)c1C,83.1%,95.2%,110%,84.3%,,,119%,92.8%,,93%
CC(C)OCCCNCC(=O)Nc1ccc(S(=O)(=O)c2ccc(NC(=O)CNCCCOC(C)C)cc2)cc1,115%,101%,90.8%,93.9%,100%,94.4%,89.5%,,,
CCCCCOC(=O)c1ccc(NC(=O)CNCC(C)C)cc1,103%,90.8%,94%,,,,71.8%,74.3%,66.5%,86.5%
O=C(/C=C/C12c3ccccc3C(c3ccccc31)C1C(=O)N(c3ccccc3)C(=O)C12)c1ccc(Cl)cc1 (stereo not drawn),22.3%,22.9%,19.9%,42.8%,-36.2% (active),54.2%,,13%,,11.9%
CS(=O)(=O)c1ccc(-c2nc3cc(Cl)ccc3n2CC(=O)N/N=C/c2ccc(Cl)cc2)cc1,44.3%,72.1%,69.3%,81.7%,61.5%,71.3%,68.4%,19.9%,,12.6%
COc1cc(C2CC(=O)Nc3n[nH]c(-c4ccccc4)c32)cc(OC)c1OC (stereo not drawn),59.8%,78.2%,84.2%,97.7%,104%,92%,,70.2%,,54%
Cc1nc(-c2ccccc2)cc2c(O)c(C(=O)N/N=C/c3ccc(N(C)C)cc3)[nH]c(=O)c12,99.7%,82.5%,82%,88.8%,67.5%,99.4%,93.9%,96.7%,,22.9%
CCOc1ccc(-c2nc3ccc(-c4nc5ccc(N6CCN(C)CC6)cc5[nH]4)cc3[nH]2)cc1OCC,-17.5% (active),50.2%,20.8%,91%,81.9%,40.8%,,11.3%,,9.04% (active)
CCOC(=O)C1C(=O)C=C(c2cnccn2)CC1c1ccc(OC)c(OC)c1 (stereo not drawn),86.4%,101%,100%,,,,119%,82.2%,87.4%,73.2%
NS(=O)(=O)c1cnccc1-n1ccc(=O)c(S(N)(=O)=O)c1,81.1%,90.3%,92.6%,,93.6%,,85.4%,88.5%,68.6%,76.9%
COc1ccc(/C=C2\COc3ccc(O)cc3C2=O)cc1OC,97.1%,96.3%,59.3%,93.1%,73%,62.3%,90.6%,,,
COc1ccc(-c2cc(-c3ccc(Nc4nc(Nc5ccccc5)nc(Nc5ccc(Cl)cc5)n4)cc3)nc(N)c2C#N)cc1,-33% (active),18.7%,25.7%,-86.6% (active),-82.2% (active),-20.4% (active),,3.41% (active),,2.08% (active)

# Reference: PubChem BioAssay (NCI)
